Screens as filed in PubChem.
TRHR agonist – activates the human TRH receptor; P34981; TRHR cells, calcium flux fluo-8, FDSS agonist mode; activation, % at 2 µM; 0.18% of 360,000 active; AID 493084; note: 0% is about no effect
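Agonist-mode FDSS calcium read (Ex 480/Em 530, 1 s cycles) in 1536-well TRHR cells with fluo-8 dye, after 10-cycle baseline and 23 nL compound addition; TRH at EC20 (10 nM final) added afterwards for the enhancer phase.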
D1 potentiator – enhances dopamine response at the human D1 receptor. P21728. HEK293 TREx D1 cells, calcium flux, dopamine EC20 potentiation. potentiation, % at 10 µM. 0.036% of 360,000 active. AID 504651; in the data active = potentiation above about 30%; note: 0% is about no effect
D1 agonist – activates the human D1 dopamine receptor; P21728; HEK293 T-REx D1 cells, calcium flux, agonist mode; activation, % at 2 µM; 1% of 360,000 active; AID 504660; note: 0% is about no effect
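Agonism was scored from calcium flux recorded over 180 s (1 read/s) after pintool compound addition, following a 10-cycle baseline. Cells were inducible force-coupled HEK293 TREx D1, plated overnight at 30 C and loaded with no-wash calcium dye.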
USP1-UAF1 inh – inhibitors of human USP1/UAF1 deubiquitinase. recombinant USP1/UAF1, Ub-Rhodamine cleavage fluorescence. Potency, µM (series often up to 57.1 µM), for the others: top-dose activity change, negative = inhibition, most hits filed as inhibitors. 0.23% of 390,000 active. AID 743255; active = well fitted inhibition curve with a large enough effect; inconclusive = small, poorly fitted or top-dose-only effect; inactive = no such curve, though single readings can be large or run the other way; note: potency is the fitted concentration of half-maximal effect; % is set by controls: 0 for no effect and ±100 for the full control effect; nearly all actives have a fitted effect of over 60% in size
Target sequence (O94782 whole entry, looked up): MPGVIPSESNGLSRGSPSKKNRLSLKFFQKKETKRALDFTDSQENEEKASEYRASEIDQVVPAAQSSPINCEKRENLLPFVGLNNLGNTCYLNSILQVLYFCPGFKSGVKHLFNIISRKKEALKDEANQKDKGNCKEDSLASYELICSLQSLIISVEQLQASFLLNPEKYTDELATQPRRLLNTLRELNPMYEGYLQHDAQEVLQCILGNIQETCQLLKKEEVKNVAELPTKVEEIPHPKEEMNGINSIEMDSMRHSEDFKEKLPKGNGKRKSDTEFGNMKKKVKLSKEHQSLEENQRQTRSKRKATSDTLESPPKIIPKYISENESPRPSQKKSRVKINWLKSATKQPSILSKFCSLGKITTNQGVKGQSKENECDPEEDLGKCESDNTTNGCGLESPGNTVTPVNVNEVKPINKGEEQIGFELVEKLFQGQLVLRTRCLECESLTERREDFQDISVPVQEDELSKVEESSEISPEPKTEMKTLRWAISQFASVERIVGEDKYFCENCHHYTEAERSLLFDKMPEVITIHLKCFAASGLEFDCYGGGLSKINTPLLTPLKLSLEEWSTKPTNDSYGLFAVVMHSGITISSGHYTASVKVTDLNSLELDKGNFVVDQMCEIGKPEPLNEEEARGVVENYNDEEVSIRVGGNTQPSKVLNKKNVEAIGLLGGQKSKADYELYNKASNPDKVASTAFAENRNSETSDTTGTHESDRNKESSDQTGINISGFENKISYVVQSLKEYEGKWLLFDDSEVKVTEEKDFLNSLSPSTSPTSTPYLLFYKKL
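High-throughput fluorogenic screen: 1nM USP1/UAF1 complex, Ub-Rho substrate 150nM final, 50mM HEPES pH 7.8 with 0.5mM EDTA, 0.1 mg/ml BSA, 1mM TCEP and 0.01% Tween-20.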
D1 antagonist – antagonists of human D1 dopamine receptor. P21728. HEK293 TREx D1 cells, calcium flux, dopamine EC80; hits give low values. AID 504652. 3.2% of 360,000 active. activity change, negative = inhibition, % at 10 µM; in the data active = activity change below about -30%; note: % is set by controls: 0 for no effect and ±100 for the full control effect
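HEK293 T-REx cells expressing inducible, force-coupled D1 receptor; no-wash Ca dye, 30–90 min RT. Cmpd → 180 s read at 1 Hz → EC80 DA → 180 s read.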
TRHR enhancer – allosteric enhancers of human TRH receptor | TRHR cells, fluo-8 calcium fluorescence, EC20 TRH enhancement | enhancement, % at 2 µM | 0.66% of 360,000 active | AID 493056; in the data active = enhancement above about 30%; note: 0% is about no effect
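Enhancer read-out: after compound pinning and an initial kinetic agonist-mode read, an EC20 of TRH (10 nM final) was injected and fluo-8 calcium signal (Ex 480/Em 530) followed at 1 s/cycle for 100 cycles in TRHR-expressing cells.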
* marks the source's active call; other numbers are inactive results; ? = inconclusive; · = no result shown. The list is not random: actives were taken first. Their share in the collection is about 4.4%. Cut-off read from the data, not from the text of the source, unless noted: active = activation above about 30%; inactive = the rest.

SMILES | TRHR agonist | D1 potentiator | D1 agonist | USP1-UAF1 inh | D1 antagonist | TRHR enhancer
COc1cc(OC)cc(C(=O)NC2CCN(CCCOc3ccccc3)CC2)c1 | 0 | -20 | 7 | -19% | -37* | -3
CCCCC(=O)Nc1nc2c(OC)cc([N+](=O)[O-])cc2s1 | 0 | -8 | 2 | -1% | -34* | -3
CCOC(=O)C1=C(CC)OC(N)=C(C#N)C1c1ccc(OC)c(OC)c1OC (configuration not stated) | 0 | -6 | 0 | -8% | -32* | -2
Cc1c(C(=O)Nc2cccc([N+](=O)[O-])c2)csc1-c1ccccc1 | · | · | · | -17% | · | ·
Cc1cc(C(F)F)n2nc(C(=O)Nc3ccc(F)c(Cl)c3)nc2n1 | 0 | -4 | -1 | -28% | -1 | 9
COc1ccc(CCNC(=O)Cn2c(=O)n(-c3ccc(OC)c(OC)c3)c(=O)c3ccccc32)cc1OC | 0 | 1 | 0 | -17% | 9 | 7
Cc1ccccc1CSc1nc2c(sc3ccccc32)c(=O)n1CCCC(=O)NCCCOC(C)C | 0 | -6 | 7 | 1% | -40* | 7
CCC(C)(C)NS(=O)(=O)c1cc(-c2cc(C)no2)ccc1C | 0 | 2 | 1 | -23% | -5 | -3
Cc1sc2ncn(CC(=O)Nc3ccc(C(F)(F)F)cc3)c(=O)c2c1S(=O)(=O)N1CCN(C)CC1 | -1 | 0 | 1 | -7% | 9 | 4
Cc1nnc(SCC(=O)NC2CCCc3c2cnn3-c2ccccc2F)o1 (configuration not stated) | 1 | -1 | 1 | -3% | -39* | 7
O=C1OC(CC(=O)N(Cc2nnc(-c3ccc(Cl)cc3)o2)C2CC2)c2ccccc21 (configuration not stated) | 0 | · | 1 | -19% | -44* | 0
Cc1nc2sccn2c(=O)c1S(=O)(=O)Nc1cc(Cl)ccc1O | 2 | 1 | 17 | -14% | -9 | 3
COc1ccc(NC(=O)c2cccc(S(=O)(=O)N3CCc4ccccc43)c2)cn1 | 0 | 0 | 11 | -18% | -31* | -9
Cn1c(-c2ccc([N+](=O)[O-])cc2)nc2ccccc21 | -3 | -12 | 1 | -21% | -18 | -1
Nc1c(-c2ccc(Cl)cc2)nnn1-c1ccccc1 | 0 | -7 | -1 | -16% | -50* | -2
O=S(=O)(c1ccc(OC(F)(F)F)cc1)N1CCC(O)(c2cccc(C(F)(F)F)c2)CC1 | 7 | -6 | 34* | -12% | -5 | 3
CC(=O)Nc1ccc(S(=O)(=O)NNC(=O)c2cccc(Br)c2)cc1 | 0 | -1 | 0 | -23% | -3 | 38*
CN1CCN(C(CNC(=O)Nc2ccc(Cl)cc2)c2ccc(F)cc2)CC1 (configuration not stated) | 1 | -14 | 2 | -16% | -14 | 0
CCC(=O)N(CCCN(C)C)c1nc(-c2cc(OC)ccc2OC)cs1 | -1 | -1 | 8 | -8% | 8 | 16
CCCC1=C(C(=O)OCC)C(c2ccc(OC)c(C)c2OC)C(C#N)=C(N)O1 (configuration not stated) | 8 | 12 | 56* | -13% | 4 | -3
CCN(c1cccc(C)c1)S(=O)(=O)c1ccc(N2CCCCS2(=O)=O)cc1 | 0 | -6 | 11 | -23% | -19 | 5
CC(C)(O)CNC(=O)Nc1ccc(Cl)c(Cl)c1 | 0 | -17 | 5 | 1% | 7 | -3
COc1ccc(Cn2c(CO)cnc2SCC(=O)Nc2cccc(NC(C)=O)c2)cc1 | 0 | 11 | 2 | -6% | -18 | 32*
CCOc1ccc(S(=O)(=O)N2CCC(N3CCN(Cc4ccc(F)cc4)C(=O)C3=O)CC2)cc1 | -1 | -2 | 4 | -25% | -4 | 0
CCN(CC)c1cc(C)c2cc(NC(=O)c3ccc(Br)o3)ccc2n1 | -1 | -3 | 0 | -24% | -55* | 1
SMILES | TRHR agonist | D1 potentiator | D1 agonist | USP1-UAF1 inh | D1 antagonist | TRHR enhancer
CCOc1ccc(-c2nnc(SCC(=O)Nc3cccc(C#N)c3)o2)cc1 | 1 | -2 | 14 | -4% | -3 | -1
CCn1c(=O)sc2cc(NS(=O)(=O)c3ccc(C)cc3)ccc21 | -1 | -4 | 13 | -29% | 0 | 12
O=C(c1ccc(N2CCCCC2)c([N+](=O)[O-])c1)N1CCN(S(=O)(=O)c2ccccc2)CC1 | 0 | -3 | 0 | -21% | 16 | 14
CCCCc1ccc(NS(=O)(=O)c2ccc(N3CCCCS3(=O)=O)cc2)cc1 | 0 | 0 | 5 | -7% | -13 | 2
C#CCn1c(=NC(=O)c2ccccc2[N+](=O)[O-])sc2cc(S(C)(=O)=O)ccc21 | 0 | 0 | 3 | -10% | -11 | 30*
CC(NC(=O)Nc1ccc([N+](=O)[O-])cc1)C(c1cccs1)N1CCCC1 (configuration not stated) | 1 | 17 | 175* | -10% | 159 | 0
CCOC(=O)Cc1csc(NC(=O)NC2(C(F)(F)F)Oc3cc(Cl)c(Cl)cc3O2)n1 | 3 | -2 | 35* | -14% | -25 | 9
Cc1ccc(NC(=O)c2cccn2-c2nnc(N3CCCCC3)s2)cc1Cl | 0 | 7 | 5 | -3% | 19 | 2
CC(=O)c1nc(N2C(=O)CC(Cc3cccc(C)c3)C2=O)sc1C (configuration not stated) | 0 | -5 | 4 | -13% | -53* | 1
Cn1c(C(=O)O)c(CC(=O)Nc2ccc(F)cc2F)c2ccccc21 | 1 | -1 | 0 | -6% | -50* | -2
CC(=O)Nc1ccc(N(C(=O)c2ccco2)C(C(=O)NC2CCCC2)c2ccc(N3CCOCC3)cc2)cc1 (configuration not stated) | 0 | -1 | 1 | -21% | 0 | 35*
COc1ccc(CNCCC(c2ccc(OC(C)C)cc2)c2ccccc2OC)cc1 (configuration not stated) | 0 | -4 | 35* | -8% | 5 | -3
Cc1ccc(NC(=O)/C=C/C(=O)O)c([N+](=O)[O-])c1 | 0 | -8 | 1 | -8% | 7 | -4
CC1=C(C(=O)Nc2cccc(C(F)(F)F)c2)C(c2ccccn2)n2ncnc2N1 (configuration not stated) | 0 | -1 | 1 | -31% | 12 | 2
CNc1nc2cc([N+](=O)[O-])c([N+](=O)[O-])cc2nc1NC | -3 | -18 | 39* | -16% | -14 | -2
O=C(O)c1cccc(NC2=C(N3CCOCC3)C(=O)c3ccccc3C2=O)c1 | 0 | -4 | 1 | 32µM* | -11 | -6
CN1CCN(CCCNC(=O)c2ccc(/C=C3\Oc4ccccc4N(Cc4ccccc4F)C3=O)cc2)CC1 | -1 | -10 | 103* | -5% | -47* | 0
Cc1ccccc1CNC(=O)CCS(=O)(=O)c1cc2c3c(c1)CCN3C(=O)CC2 | 0 | -5 | 2 | -25% | 9 | 2
